# Measured values reported in the supplement of paper PMC11732987, “Enantioselective OTUD7B fragment discovery through chemoproteomics screening and high-throughput optimisation” (Communications Chemistry, 2025).
# A number with no mark means an inactive call.
# Tests used:
# Test in all cases: log2 ratio of Biotin-Ahx-Ub-VS probe labelling (fragment/DMSO); higher = less target engagement (more negative = stronger competition), active = hit call of the paper (q ≤ 0.05, log2 ratio ≤ -1)
# Conditions in all cases: compound concentration: 200 uM; treatment time: 3 h
# USP19 = target: T1, USP19 (UniProt O94966)
# T1 sequence (whole entry): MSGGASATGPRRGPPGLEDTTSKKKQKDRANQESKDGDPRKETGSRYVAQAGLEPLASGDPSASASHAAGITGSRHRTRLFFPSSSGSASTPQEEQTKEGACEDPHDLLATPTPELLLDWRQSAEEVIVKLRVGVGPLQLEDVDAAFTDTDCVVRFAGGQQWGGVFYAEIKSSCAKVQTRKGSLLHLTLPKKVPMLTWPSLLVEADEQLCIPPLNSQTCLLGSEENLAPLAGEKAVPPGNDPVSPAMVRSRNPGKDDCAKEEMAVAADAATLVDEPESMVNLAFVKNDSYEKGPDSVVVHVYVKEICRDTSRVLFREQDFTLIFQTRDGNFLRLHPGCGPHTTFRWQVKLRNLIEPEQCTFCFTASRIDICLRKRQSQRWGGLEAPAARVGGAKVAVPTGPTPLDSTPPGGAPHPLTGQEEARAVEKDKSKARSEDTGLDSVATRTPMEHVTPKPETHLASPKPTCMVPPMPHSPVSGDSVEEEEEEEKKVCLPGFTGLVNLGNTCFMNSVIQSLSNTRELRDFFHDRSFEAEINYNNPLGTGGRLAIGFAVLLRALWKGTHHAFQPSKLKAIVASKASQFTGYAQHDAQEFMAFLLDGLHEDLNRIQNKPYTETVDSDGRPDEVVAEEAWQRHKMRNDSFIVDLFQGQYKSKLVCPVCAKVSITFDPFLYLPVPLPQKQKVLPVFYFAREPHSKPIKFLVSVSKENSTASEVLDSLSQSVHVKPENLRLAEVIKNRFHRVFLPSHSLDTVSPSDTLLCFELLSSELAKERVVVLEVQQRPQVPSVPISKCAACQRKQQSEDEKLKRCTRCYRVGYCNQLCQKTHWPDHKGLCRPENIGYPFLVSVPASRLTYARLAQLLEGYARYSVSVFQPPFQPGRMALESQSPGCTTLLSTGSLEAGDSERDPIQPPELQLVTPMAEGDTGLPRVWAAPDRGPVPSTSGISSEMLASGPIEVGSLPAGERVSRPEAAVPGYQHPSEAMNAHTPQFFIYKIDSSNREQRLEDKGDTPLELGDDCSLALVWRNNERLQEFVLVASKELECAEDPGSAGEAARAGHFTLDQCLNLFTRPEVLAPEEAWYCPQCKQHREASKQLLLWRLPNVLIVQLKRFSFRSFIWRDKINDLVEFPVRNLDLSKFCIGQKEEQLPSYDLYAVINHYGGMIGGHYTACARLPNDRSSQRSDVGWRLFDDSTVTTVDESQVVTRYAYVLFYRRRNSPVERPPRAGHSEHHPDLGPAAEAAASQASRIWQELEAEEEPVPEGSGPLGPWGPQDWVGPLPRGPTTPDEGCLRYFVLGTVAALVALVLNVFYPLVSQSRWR
# Procedure, shortened: (§1)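 Values give the average log2 ratio of fragment to vehicle, assessed by unpaired t-test on global-median-normalised Spectronaut label-free quantities. Proteins needed ≥2 unique peptides. HEK293T lysate (495 µg per sample) was treated in triplicate with fragment at 200 µM or vehicle for 3 h and then with Biotin-Ahx-Ub-VS at 0.5 µM final for 1 h. Labelled DUBs were NeutrAvidin-enriched, digested and run by diaPASEF LC-MS/MS.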
# USP22 = target: T2, USP22 (UniProt Q9UPT9)
# T2 sequence (whole entry): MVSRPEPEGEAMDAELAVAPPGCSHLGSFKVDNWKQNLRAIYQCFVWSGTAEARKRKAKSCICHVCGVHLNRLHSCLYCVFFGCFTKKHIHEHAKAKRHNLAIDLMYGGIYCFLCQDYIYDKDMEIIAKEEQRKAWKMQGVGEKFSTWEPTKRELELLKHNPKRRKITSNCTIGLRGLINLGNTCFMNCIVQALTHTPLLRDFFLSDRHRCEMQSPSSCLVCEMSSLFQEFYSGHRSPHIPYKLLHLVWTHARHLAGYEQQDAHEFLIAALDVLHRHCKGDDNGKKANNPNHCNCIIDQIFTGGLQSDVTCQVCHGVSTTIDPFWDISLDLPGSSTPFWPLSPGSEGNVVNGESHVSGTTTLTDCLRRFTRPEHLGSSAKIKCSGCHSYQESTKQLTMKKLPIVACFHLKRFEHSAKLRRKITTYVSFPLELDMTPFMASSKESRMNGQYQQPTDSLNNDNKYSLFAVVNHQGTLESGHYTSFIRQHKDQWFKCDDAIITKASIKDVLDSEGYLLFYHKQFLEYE
# Procedure, shortened: as §1
# USP24 = USP24 (UniProt Q9UPU5)
# USP24, sequence (Q9UPU5 whole entry): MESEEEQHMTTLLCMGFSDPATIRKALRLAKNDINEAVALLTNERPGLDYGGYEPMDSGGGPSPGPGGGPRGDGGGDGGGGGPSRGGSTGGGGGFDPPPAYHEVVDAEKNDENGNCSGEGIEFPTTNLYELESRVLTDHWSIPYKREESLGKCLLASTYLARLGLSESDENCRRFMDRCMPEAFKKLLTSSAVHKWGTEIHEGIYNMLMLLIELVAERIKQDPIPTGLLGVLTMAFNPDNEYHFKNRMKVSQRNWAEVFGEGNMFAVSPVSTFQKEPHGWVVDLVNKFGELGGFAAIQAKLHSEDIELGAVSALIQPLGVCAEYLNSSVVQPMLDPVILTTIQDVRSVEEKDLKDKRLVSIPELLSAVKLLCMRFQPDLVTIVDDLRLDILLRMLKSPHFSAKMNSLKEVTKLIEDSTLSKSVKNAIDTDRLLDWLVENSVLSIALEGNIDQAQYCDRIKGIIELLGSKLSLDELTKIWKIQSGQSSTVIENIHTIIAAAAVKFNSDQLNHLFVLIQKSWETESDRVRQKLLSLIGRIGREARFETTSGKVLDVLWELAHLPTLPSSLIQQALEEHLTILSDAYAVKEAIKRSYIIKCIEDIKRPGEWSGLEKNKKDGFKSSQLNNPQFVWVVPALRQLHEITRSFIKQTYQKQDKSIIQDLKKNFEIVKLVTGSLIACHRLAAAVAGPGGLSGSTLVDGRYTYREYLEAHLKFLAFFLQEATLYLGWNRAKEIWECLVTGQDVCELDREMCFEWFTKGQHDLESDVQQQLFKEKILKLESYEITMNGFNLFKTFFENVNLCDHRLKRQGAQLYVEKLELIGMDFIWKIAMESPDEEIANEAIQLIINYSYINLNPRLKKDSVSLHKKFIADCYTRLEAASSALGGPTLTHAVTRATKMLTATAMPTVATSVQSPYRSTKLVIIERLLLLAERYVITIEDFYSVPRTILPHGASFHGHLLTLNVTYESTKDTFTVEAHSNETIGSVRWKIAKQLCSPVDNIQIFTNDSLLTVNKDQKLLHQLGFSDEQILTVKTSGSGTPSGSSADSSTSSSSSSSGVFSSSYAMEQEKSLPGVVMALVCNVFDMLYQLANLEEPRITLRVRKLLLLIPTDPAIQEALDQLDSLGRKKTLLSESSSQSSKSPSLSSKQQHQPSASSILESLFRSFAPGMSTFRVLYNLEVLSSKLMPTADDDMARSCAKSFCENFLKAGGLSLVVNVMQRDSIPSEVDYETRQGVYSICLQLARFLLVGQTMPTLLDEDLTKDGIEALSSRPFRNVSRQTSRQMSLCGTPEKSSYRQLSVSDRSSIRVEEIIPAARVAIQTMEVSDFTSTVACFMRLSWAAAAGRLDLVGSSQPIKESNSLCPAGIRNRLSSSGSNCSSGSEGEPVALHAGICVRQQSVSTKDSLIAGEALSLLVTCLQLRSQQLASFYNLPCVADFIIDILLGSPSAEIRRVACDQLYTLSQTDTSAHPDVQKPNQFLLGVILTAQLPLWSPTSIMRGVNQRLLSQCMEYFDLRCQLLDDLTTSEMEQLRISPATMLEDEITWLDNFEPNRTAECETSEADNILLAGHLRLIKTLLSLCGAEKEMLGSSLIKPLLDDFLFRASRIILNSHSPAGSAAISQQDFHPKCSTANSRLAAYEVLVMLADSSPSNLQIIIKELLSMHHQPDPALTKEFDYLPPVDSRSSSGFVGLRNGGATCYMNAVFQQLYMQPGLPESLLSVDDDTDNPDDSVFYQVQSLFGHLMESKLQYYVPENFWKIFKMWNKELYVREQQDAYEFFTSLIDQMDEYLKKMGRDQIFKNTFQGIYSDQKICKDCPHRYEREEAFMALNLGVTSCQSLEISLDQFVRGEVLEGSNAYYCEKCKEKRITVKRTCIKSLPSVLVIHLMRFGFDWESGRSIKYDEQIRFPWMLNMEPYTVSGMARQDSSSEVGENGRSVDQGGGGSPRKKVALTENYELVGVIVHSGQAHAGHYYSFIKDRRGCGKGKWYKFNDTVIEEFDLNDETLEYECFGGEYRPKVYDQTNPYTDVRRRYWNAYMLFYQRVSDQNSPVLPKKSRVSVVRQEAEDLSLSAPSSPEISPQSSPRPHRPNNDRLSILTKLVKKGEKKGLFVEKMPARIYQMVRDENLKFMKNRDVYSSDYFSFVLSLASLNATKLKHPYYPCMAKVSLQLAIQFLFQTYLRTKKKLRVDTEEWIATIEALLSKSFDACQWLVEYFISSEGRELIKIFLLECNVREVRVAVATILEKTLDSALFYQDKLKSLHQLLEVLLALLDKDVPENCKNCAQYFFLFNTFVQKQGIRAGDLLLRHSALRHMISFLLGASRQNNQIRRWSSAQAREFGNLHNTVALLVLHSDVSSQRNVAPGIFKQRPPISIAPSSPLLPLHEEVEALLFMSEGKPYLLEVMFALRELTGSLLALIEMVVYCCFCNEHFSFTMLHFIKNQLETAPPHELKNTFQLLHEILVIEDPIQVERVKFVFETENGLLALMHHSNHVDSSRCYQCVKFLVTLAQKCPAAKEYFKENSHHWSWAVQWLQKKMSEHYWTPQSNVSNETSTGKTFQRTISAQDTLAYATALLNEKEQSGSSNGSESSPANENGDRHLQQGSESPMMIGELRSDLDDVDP
# Procedure, shortened: as §1
# USP25 = target: T3, USP25 (UniProt Q9UHP3)
# T3 sequence (whole entry): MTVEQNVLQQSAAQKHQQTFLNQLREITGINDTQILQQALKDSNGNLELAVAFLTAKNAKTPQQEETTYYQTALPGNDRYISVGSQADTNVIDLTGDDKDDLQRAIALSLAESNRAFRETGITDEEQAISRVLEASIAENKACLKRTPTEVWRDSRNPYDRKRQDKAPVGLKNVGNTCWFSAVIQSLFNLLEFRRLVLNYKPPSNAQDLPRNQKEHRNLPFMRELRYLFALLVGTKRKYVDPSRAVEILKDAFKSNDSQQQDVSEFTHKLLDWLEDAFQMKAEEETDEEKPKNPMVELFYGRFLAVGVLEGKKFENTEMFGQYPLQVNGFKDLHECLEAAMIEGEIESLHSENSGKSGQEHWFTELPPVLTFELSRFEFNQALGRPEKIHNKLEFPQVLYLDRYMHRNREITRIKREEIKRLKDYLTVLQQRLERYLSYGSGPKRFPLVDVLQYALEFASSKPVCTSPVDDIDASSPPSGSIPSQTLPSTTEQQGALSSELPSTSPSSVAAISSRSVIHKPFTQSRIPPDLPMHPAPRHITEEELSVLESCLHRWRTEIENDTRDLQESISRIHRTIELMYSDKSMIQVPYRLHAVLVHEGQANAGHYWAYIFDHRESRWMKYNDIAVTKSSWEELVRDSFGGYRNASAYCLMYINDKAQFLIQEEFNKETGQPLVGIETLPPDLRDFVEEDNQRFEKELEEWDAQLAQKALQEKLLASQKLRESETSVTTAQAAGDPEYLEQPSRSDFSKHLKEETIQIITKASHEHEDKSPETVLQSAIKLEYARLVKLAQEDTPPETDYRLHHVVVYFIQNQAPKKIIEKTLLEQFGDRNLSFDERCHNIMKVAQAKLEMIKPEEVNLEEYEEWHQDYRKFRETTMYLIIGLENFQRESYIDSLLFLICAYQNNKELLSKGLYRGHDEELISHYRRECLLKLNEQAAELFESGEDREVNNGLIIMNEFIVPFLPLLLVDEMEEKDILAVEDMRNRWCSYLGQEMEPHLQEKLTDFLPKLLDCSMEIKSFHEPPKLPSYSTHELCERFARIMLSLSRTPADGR
# Procedure, shortened: as §1
# USP28 = target: T4, USP28 (UniProt Q96RU2)
# T4 sequence (whole entry): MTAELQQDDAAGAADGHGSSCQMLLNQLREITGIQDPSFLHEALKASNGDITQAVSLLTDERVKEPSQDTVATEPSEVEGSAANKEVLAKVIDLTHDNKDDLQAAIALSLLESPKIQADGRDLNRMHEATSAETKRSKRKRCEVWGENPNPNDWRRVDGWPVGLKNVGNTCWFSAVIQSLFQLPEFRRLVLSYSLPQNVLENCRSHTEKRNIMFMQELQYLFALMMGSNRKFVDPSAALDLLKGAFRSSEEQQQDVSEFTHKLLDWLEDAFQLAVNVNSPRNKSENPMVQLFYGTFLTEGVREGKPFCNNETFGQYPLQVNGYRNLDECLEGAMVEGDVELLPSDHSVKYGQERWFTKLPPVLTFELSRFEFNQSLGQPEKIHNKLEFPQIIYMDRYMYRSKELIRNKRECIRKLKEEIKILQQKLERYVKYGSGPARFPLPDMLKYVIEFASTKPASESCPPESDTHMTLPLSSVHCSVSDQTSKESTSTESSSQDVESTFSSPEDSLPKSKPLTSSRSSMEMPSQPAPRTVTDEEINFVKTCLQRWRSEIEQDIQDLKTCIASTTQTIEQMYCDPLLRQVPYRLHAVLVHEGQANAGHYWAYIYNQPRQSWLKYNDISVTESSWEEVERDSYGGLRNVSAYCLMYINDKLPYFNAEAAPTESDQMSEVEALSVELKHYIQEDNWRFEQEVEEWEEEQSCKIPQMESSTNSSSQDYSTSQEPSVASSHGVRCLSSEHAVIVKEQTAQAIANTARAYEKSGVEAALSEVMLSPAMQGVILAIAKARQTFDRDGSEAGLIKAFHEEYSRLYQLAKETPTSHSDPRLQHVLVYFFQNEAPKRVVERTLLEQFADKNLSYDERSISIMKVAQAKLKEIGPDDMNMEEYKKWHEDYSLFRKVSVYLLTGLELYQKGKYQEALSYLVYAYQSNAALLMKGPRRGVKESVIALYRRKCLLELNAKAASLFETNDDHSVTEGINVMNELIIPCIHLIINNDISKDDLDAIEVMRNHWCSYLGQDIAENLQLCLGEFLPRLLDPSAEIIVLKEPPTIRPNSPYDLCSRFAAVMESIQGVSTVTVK
# Procedure, shortened: as §1
compound,measurement,setting,value
N#Cc1cnn(-c2ccccc2)c1NC(=O)CCl,log2 ratio of Biotin-Ahx-Ub-VS probe labelling,USP19,-0.232
same,log2 ratio of Biotin-Ahx-Ub-VS probe labelling,USP22,0.00637
same,log2 ratio of Biotin-Ahx-Ub-VS probe labelling,USP24,-0.338
same,log2 ratio of Biotin-Ahx-Ub-VS probe labelling,USP25,-2.88 (active)
same,log2 ratio of Biotin-Ahx-Ub-VS probe labelling,USP28,-2.37 (active)
